In PubChem BioAssay (NCI):
The panel holds about 83,000 compounds, 20% with a hit somewhere; the sample as a whole holds those more often.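 48-hour exposure, single concentration, 96-well plates; percent growth endpoint where 0 means no net growth. Active: below 10.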 Unmarked numbers belong to inactive results. The source made the active and inactive calls.

Key:
Assay in all cases: NCI-60 one-dose screen, 48 h (100 = growth as untreated, 0 = no growth, -100 = all killed)
Settings in all cases: 10 µM unless noted
HCT-15 colon = tested on: HCT-15 colon
HT29 colon = tested on: HT29 colon
SNB-75 CNS = tested on: SNB-75 CNS
SNB-19 CNS = tested on: SNB-19 CNS
U251 CNS = tested on: U251 CNS
PC-3 prostate = tested on: PC-3 prostate
SK-MEL-5 melanoma = tested on: SK-MEL-5 melanoma
UACC-62 melanoma = tested on: UACC-62 melanoma
LOX IMVI melanoma = tested on: LOX IMVI melanoma
SK-MEL-28 melanoma = tested on: SK-MEL-28 melanoma
SK-MEL-2 melanoma = tested on: SK-MEL-2 melanoma
EKVX NSCLC = tested on: EKVX NSCLC
SN12C renal = tested on: SN12C renal
UO-31 renal = tested on: UO-31 renal
TK-10 renal = tested on: TK-10 renal
ACHN renal = tested on: ACHN renal
CAKI-1 renal = tested on: CAKI-1 renal
A498 renal = tested on: A498 renal
CCRF-CEM leukemia = tested on: CCRF-CEM leukemia
MOLT-4 leukemia = tested on: MOLT-4 leukemia

SMILES | growth (HCT-15 colon) | growth (HT29 colon) | growth (SNB-75 CNS) | growth (SNB-19 CNS) | growth (U251 CNS) | growth (PC-3 prostate) | growth (SK-MEL-5 melanoma) | growth (UACC-62 melanoma) | growth (LOX IMVI melanoma) | growth (SK-MEL-28 melanoma) | growth (SK-MEL-2 melanoma) | growth (EKVX NSCLC) | growth (SN12C renal) | growth (UO-31 renal) | growth (TK-10 renal) | growth (ACHN renal) | growth (CAKI-1 renal) | growth (A498 renal) | growth (CCRF-CEM leukemia) | growth (MOLT-4 leukemia)
CC[C@@]12CC(C(=O)OC)=C3Nc4cc5c(cc4[C@@]34CCN(C[C@H]3O[C@H]31)[C@@H]24)[C@@H]1[C@H](O5)[C@@H](O)[C@@]2(CC)CC(C(=O)OC)=C3Nc4cc(O)ccc4[C@@]34CCN1[C@@H]24 | -51.6% (active) | -14% (active) | -34.4% (active) | -43.8% (active) | -57.5% (active) | 15.9% | -90.2% (active) | -57.8% (active) | -84.4% (active) | -47.3% (active) | -70.4% (active) | -14.9% (active) | -16.8% (active) | -66.2% (active) | -41.1% (active) | -26.4% (active) | -55.8% (active) | -77.1% (active) | 2.67% (active) | -15.9% (active)
Cc1ccc(C(C)C)cc1Oc1cccc(-c2c(-c3ccc(C(F)(F)F)cc3)ncn2C2CCNCC2)n1 | -94.1% (active) | -92.1% (active) | -94.1% (active) | -97.2% (active) | -85.3% (active) | -92% (active) | -98.6% (active) | -94.1% (active) | -75.8% (active) | -80.5% (active) | -93.1% (active) | -91% (active) | -92.1% (active) | -97.4% (active) | -94.9% (active) | -100% (active) | -98.1% (active) | -86.2% (active) | -73.8% (active) | -80.3% (active)
COc1ccc(Nc2nnc(-c3c[nH]c4ccccc34)o2)cc1 | 69% | 106% | 78.8% | 95.2% | 97.6% | 78.6% | 90.6% | 82.2% | 71.6% | 107% | 92% | 68% | 58.6% | 62.6% | 135% | 89.6% | 72.9% | 130% | 7.79% (active) | 40.3%
COc1ccc(S(=O)(=O)Nc2ccc(-c3ccc4c(c3)NC(=O)/C4=C\c3ccc[nH]3)cc2)cc1OC | 41.4% | 8.82% (active) | 13.9% | 3.61% (active) | -58.5% (active) | 44.5% | 20.3% | -45.9% (active) | -30.1% (active) | -90.6% (active) | 46.6% | -27.8% (active) | -0.885% (active) | 54.7% | 11.7% | -31.4% (active) | -11% (active) | 121% | 58.6% | 49%
O=C(CSc1nnc(-c2ccc(-c3nc4ccccc4[nH]3)cc2)o1)Nc1ccccc1 | 55.5% | 70.7% | 46.6% | 3.01% (active) | -61% (active) | 86.2% | 82.7% | 92.1% | 3.54% (active) | 36.3% | 91.4% | 93.9% | 79.7% | 104% | 106% | 23.1% | 86% | 130% | 59% | 27.4%
Cc1ccc(/C=C/C(=O)c2ccc(S(=O)(=O)NCCNc3nc(N(C)C)nc(N4CCOCC4)n3)cc2)cc1 | 46.1% | 37.3% | 59.5% | 79.1% | 42.7% | 57.4% | 89% | 72.6% | 42.1% | 90.7% | 94.1% | 82.6% | 86.4% | 73.2% | 112% | 101% | 64.6% | 96% | 52.1% | 13.5%
Cn1ncc2c(N)nc(Oc3ccccc3-c3ccccc3)nc21 | 10.7% | 14.9% | 8.98% (active) | 33.8% | 32.6% | 58.5% | 0.935% (active) | 26.3% | 34.7% | 53.7% | -4.9% (active) | 41.6% | 43.3% | 48.1% | 65.1% | 51.6% | 29% | 105% | 25.5% | 8.1% (active)
COc1ccc(-c2nc3ccc(-c4nnc(SCC(=O)Nc5ccc(/C(C)=N\O)cc5)o4)cc3[nH]2)cc1 | 93.4% | 86.3% | 11.8% | 57% | 18.6% | 44.3% | -75.7% (active) | 14% | 33.8% | -64.6% (active) | 76.2% | 95.3% | 80.1% | 87.5% | 111% | 85.9% | 96.1% | 166% | 55.6% | 55.9%
Cc1ccc(C(=O)Nc2cc(-n3ccnc3)cc(C(F)(F)F)c2)cc1-n1cc(-c2cnc3cccnn23)nn1 | 97.4% | 39.2% | 132% | 118% | 112% | 123% | 73% | 19.5% | 39.4% | 34.6% | 61.1% | 117% | 105% | 61.4% | 135% | 97.8% | 113% | 180% | 96% | 105%
O=C1CCC(N2C(=O)c3cccc(NCCOCCOCCOCCC(=O)NCCCC(=O)NC(c4ccc5c(c4)OCO5)c4cc(Cl)c5cccnc5c4O)c3C2=O)C(=O)C1 (stereo not given) | 88.8% | 28.5% | 62.7% | 28.5% | 27.2% | 32.5% | 43.6% | 0.155% (active) | -37.6% (active) | 20.4% | -5.74% (active) | 38.1% | 26.9% | 64.5% | 95.2% | 89.3% | 69.8% | 104% | -4.69% (active) | 8.18% (active)
Cn1cc(-c2cc(N)n3nc(-c4c[nH]c5ccccc45)cc3n2)c2ccccc21 | -68.5% (active) | -68.2% (active) | -46.8% (active) | -88.7% (active) | -93.1% (active) | -50.2% (active) | -92.5% (active) | -96.5% (active) | -78.2% (active) | -98.8% (active) | -88.2% (active) | -96.1% (active) | -85.5% (active) | -83.5% (active) | -93.4% (active) | -100% (active) | -100% (active) | -90.4% (active) | -20.6% (active) | 9.25% (active)
CCc1ccc(SC2c3cc(OC)ccc3Oc3nc(N)c(C#N)c(N)c32)cc1 (stereo not given) | -45% (active) | -60.5% (active) | -21.3% (active) | 0.536% (active) | -13.4% (active) | 3.3% (active) | -95.9% (active) | -80.7% (active) | -62.2% (active) | 0.874% (active) | -88.8% (active) | -76.2% (active) | 1.31% (active) | 4.16% (active) | -50.1% (active) | 3.73% (active) | -56.5% (active) | -87.9% (active) | 1.76% (active) | -50.1% (active)
CCCCCCCCc1cccc(CC(=O)Nc2ccc(C)cc2C(=O)O)c1 | 13.2% [25 µM] | 35.9% [25 µM] | 74.1% [25 µM] | 50.9% [25 µM] | 38.2% [25 µM] | 46.8% [25 µM] | 36.5% [25 µM] | 49.4% [25 µM] | 3.4% [25 µM] (active) | 65.5% [25 µM] | 86.3% [25 µM] | 66.5% [25 µM] | 51% [25 µM] | 53.8% [25 µM] | 63.1% [25 µM] | 46.7% [25 µM] | 36.1% [25 µM] | 123% [25 µM] | 26.7% [25 µM] | 17.9% [25 µM]
COc1ccc2[nH]c(=O)c(CSc3ccccc3Nc3nccc(-c4ccc5c(c4)OCO5)n3)cc2c1 | 74.3% | 75.2% | 71.8% | 81.6% | 88.6% | 68.1% | 58.9% | 79.2% | 89.6% | 95.9% | 95.6% | 88% | 89.4% | 75.8% | 99.7% | 90.4% | 68.5% | 107% | 69.8% | 50.1%
COc1cc(C=O)ccc1OC(=O)c1cc(-c2ccc(C)cc2)n(-c2ccc(S(C)(=O)=O)cc2)n1 | 96.7% | 113% | 104% | 90.3% | 100% | 100% | 100% | 91.4% | 98.8% | 113% | 108% | 98.8% | 99.2% | 85.6% | 126% | 104% | 93.5% | 143% | 96.9% | 91.4%
